# PMK inhibit: S. pneumoniae PMK inhibition; actives 0.49% (n = 65,000); purified PMK, PK/LDH-coupled NADH absorbance 340 nm; inhibition, % at 10 µM;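 active = top-ranked compounds by inhibition in the single 10 µM screen, taking a fixed number of the strongest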;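 also: 0% = full reaction with DMSO carrier and 100% = background rate without enzyme reaction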
# A340 absorber: compound absorbs light at 340 nm; compound absorbance at 340 nm, fold over control; fold change at 10 µM; 65,000 tested, under 10 active;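 active = at 10 µM dose, initial 340 nm absorbance at least 2 fold that of control wells; inactive = change under 2 fold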;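 also: initial absorbance extrapolated from kinetic A340 decline of NADH oxidation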
# MK inhibit: S. pneumoniae mevalonate kinase inhibition | inhibition, % at 10 µM | AID 555 | actives 0.48% (n = 65,000) | purified MK, PK/LDH-coupled NADH absorbance 340 nm;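 active = ranked among the strongest by inhibition in the single 10 µM screen, a fixed top-ranked set picked for dose follow-up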
# NADH coupling: blocks coupling enzymes of NAD/NADH assays; coupled PK/LDH NADH assays, four targets; IC50, µM (titrated, usually from 10 µM), for the others: at the highest dose inhibition; actives 0.02% (n = 65,000); AID 774;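 active = single-dose screening hits from any of four coupled enzyme assays that gave an IC50 when retested across doses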;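 also: the DPM-DC format reads NADH fluorescence rather than 340 nm absorbance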
# Autofluor 339: intrinsic fluorescence of library compounds, ex339/em460 – biochemical, MLSMR library, data from DPM-DC assay, artefact control, profiling panel; compound autofluorescence, ex339/em460 nm, NADH buffer; hits give high values; 1 = no-compound wells, NADH background; fluorescence fold increase at 10 µM; actives 5.5% (n = 65,000); AID 709;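 active = at 10 µM, mean starting fluorescence two-fold or more over control wells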;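 also: signal is the first read of a kinetic run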
# Spn DPM-DC inh: S. pneumoniae DPM-DC inhibition. purified DPM-DC, PK/LDH coupled NADH fluorescence. calls only at 10 µM. actives 0.49% (n = 65,000). AID 556;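 active = the 320 compounds with the highest percent inhibition in the single-dose primary screen, excluding strongly autofluorescent ones, cut at about 32% in these data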;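 also: kinetic rate of NADH fluorescence loss reporting ADP formed by the decarboxylase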
# Active calls of the source: *; i = inactive; . = not tested or not shown; + = active, no number. A selection: hits, their analogues and other compounds. The true share with any hit is near 6.5%.
SMILES,PMK inhibit,A340 absorber,MK inhibit,NADH coupling,Autofluor 339,Spn DPM-DC inh
O=S(=O)(c1ccc2nc(-c3ccco3)c(-c3ccco3)nc2c1)N1CCOCC1,11.0,1.04,13.0,10.0%,2.25*,i
COc1ccc(OC)c(-c2cc(C(=O)Nc3cccc(Cl)c3)no2)c1,13.0,1.06,2.0,8.0%,4.34*,.
CCOC(=O)C(CO)(NC(C)=O)C(=O)OCC,12.0,1.03,0.0,4.0%,1.12,i
CC(C)Nc1nc(SCC(=O)Nc2ccccc2)nc(N2CCOCC2)n1,13.0,1,4.0,8.0%,1.06,i
CCCCSC1=C(C#N)C(c2ccccc2C)C(C(=O)OCC)C(=O)N1 (centres undefined),22.0,0.96,5.0,9.0%,1.04,i
CC(OC(=O)c1cc2sccc2n1C)C(=O)NCc1ccco1 (centres undefined),8.0,1.03,0.0,3.0%,1.1,i
CCOC(=O)c1ccc(CNC(=O)c2cc(C(C)(C)C)oc2C)o1,4.0,1.01,2.0,2.0%,1.11,i
Cc1cc(C)c(NC(=O)CSc2nc3c(c(=O)n2C)SC(C)C3)c(C)c1 (centres undefined),3.0,1.04,2.0,1.0%,1.03,i
O=C(NCc1ccco1)c1c[nH]c2ccc(S(=O)(=O)N3CCOCC3)cc2c1=O,15.0,1.08,0.0,8.0%,2.11*,.
CCOc1cc(C(=O)NCCN2CCOCC2)cc(OCC)c1OCC,3.0,1.02,50.0*,18.0%,1.06,i
O=C(Nc1ccc2oc(-c3ccccc3F)nc2c1)c1ccc2c(c1)OCCO2,15.0,1.03,3.0,13.0%,3.25*,i
CC1=C(C(=O)OCC2CCCO2)C(c2ccccc2)NC(=O)N1 (centres undefined),6.0,1.01,5.0,8.0%,0.9,i
O=C(CN1CCCC1)Nc1ccc(-c2nc3cc(NC(=O)CN4CCCC4)ccc3o2)cc1,9.0,1.26,14.0,12.0%,3.71*,.
CC1=C(C(=O)OCC2CCCO2)C(c2ccncc2)C2=C(CCCC2=O)N1 (centres undefined),6.0,1.05,2.0,18.0%,1.42,+
Cc1nnc(SCc2ccc(Cl)cc2)n1CC1CCCO1 (centres undefined),7.0,1.06,5.0,5.0%,1.03,i
COc1ccc(-c2c(C)oc3c(CN4CCN(CCO)CC4)c(O)ccc3c2=O)cc1OC,0.0,1.15,0.0,0.0%,3.85*,.
Cc1ccc2[nH]c(=O)c(-c3noc(-c4ccncc4)n3)cc2c1,4.0,1,9.0,3.0%,1.17,i
CC(C)c1cc(C(=O)Nc2ccc3c(c2)OCO3)no1,4.0,1.04,3.0,2.0%,1.04,i
O=C(c1cc2nc(-c3ccco3)cc(C(F)(F)F)n2n1)N1CCc2ccccc2C1,30.0*,1.07,10.0,20.0%,2.18*,.
COc1ccc(Cl)cc1C(=O)Nc1nnn(C)n1,23.0,0.98,2.0,9.0%,1.08,i
CC1(C)CC(=O)C2=C(C1)Nc1ccccc1NC2c1ccccn1 (centres undefined),16.0,1.21,6.0,8.0%,0.99,i
Cc1cc(S(=O)(=O)N2CCN(c3ncccn3)CC2)ccc1-n1cnnn1,16.0,1,0.0,3.0%,1.04,i
COc1ccc(CC(=O)Nc2cccc(-c3nnc(-c4ccco4)o3)c2)cc1,8.0,1.02,0.0,3.0%,1.14,i
Cc1c(O)c(CN2CCCC2)cc2c1oc(=O)c1ccccc12,3.0,1.05,2.0,2.0%,1.17,i
COc1ccc2[nH]c(=O)c(CN(CCO)S(=O)(=O)c3ccc4c(c3)OCCO4)cc2c1,1.0,0.99,10.0,4.0%,2.08*,i
CCN(CCNC(=O)C1CCN(c2nnc(-n3cccc3)s2)CC1)c1ccccc1,11.0,1.03,11.0,21.0%,0.94,+
CCOC(=O)c1cnc2c(C(=O)OC)cccc2c1NCc1ccco1,5.0,1.12,6.0,6.0%,3.39*,.
CCOC(=O)c1sc(C)c2c1NC(C)(c1cccs1)NC2=O (centres undefined),12.0,1.01,8.0,4.0%,2.97*,.
Cc1cccc(N2C(=O)c3cccc4c(N(C)CCO)ccc(c34)C2=O)c1,1.0,1.06,3.0,2.0%,2.11*,.
N#Cc1c2c(c(NCCCN3CCOCC3)n3c1nc1ccccc13)CCC2,17.0,1,7.0,12.0%,3.03*,i

# Screening results (PubChem)
